The values that follow come from the supplement of paper PMC10498489.

Each structure is given as a SMILES string. Hit rate of the full screen: of about 2,300 compounds, about 330 (14%) showed activity. Not all results are given here. Unmarked numbers belong to inactive results.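 Rule for the calls: active = median modified Z-score above 1.96; inactive = 1.96 or below.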

The subject of this assay is HepG2 Srxn1-GFP reporter cells (+30 nM CDDO-Me). Kind of assay: Srxn1-GFP intensity median modified Z-score relative to plate median; higher = stronger NRF2 / oxidative stress reporter activation, active = hit call of the paper. The settings on record: 10 µM; exposure time: 24h. In outline: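 Each value is the replicate median of a per-plate modified Z-score for GFP intensity in HepG2 Srxn1-GFP BAC reporter cells. The cells (20,000 per well, 96-well plates, three replicate plates) received compound at 10 μM together with an NRF2 activator at 30 nM for 24 h, in ≤0.1% DMSO. Cytoplasmic GFP was quantified per cell from confocal images of formaldehyde-fixed, Hoechst-stained cells, leaving out images with fewer than 100 cells, and scaling used 1.4826 × median absolute deviation.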
Consider `Cc1[nH]c(C)c(Cl)c(=O)c1Cl` [euspeclibcmpd744], for which the “Srxn1-GFP intensity median modified Z-score” value is 6.67 (active).
Take `COc1cc(OC)c2c(=O)c(O)c(-c3ccc(OC)c(OC)c3)oc2c1` [euspeclibcmpd2117]: the “Srxn1-GFP intensity median modified Z-score” value is -0.572.
For `CC(=O)OC1CC(OC(C)=O)C2(C)C(CC(OC(C)=O)C3(C)C2CCC2(C)C(c4ccoc4)OC(=O)C4OC423)C1(C)C` (stereo not given) [euspeclibcmpd1940], the “Srxn1-GFP intensity median modified Z-score” value was 0.483.
The value for `CC(=O)C1(O)CCC2C3CC(C)=C4CC(=O)C=CC4(C)C3(F)C(O)CC21C` (stereo not given) [euspeclibcmpd1970] was -0.646.
The value for `COCCN(Cc1ccccn1)C(=O)C1CCN(C)C(=O)C1` (stereo not given) was 0.317; that for `CCC(/C=C/[C@@H](C)[C@H]1CCC2C3CC=C4C[C@@H](O)CC[C@]4(C)C3CC[C@@]21C)C(C)C` (stereo partly drawn) [euspeclibcmpd1549] was -0.0971.
As for `COc1ccc(-c2coc3cc(O)ccc3c2=O)c(O)c1O` [euspeclibcmpd1422], the “Srxn1-GFP intensity median modified Z-score” value is -0.526.
As to `Oc1ccc(C(O)O)[nH]1` [euspeclibcmpd1237], the “Srxn1-GFP intensity median modified Z-score” value was -0.421.
The value for `C/C1=C/CC(C)(C)/C=C/C/C(C)=C/CC1` [euspeclibcmpd1338] was 0.112; that for `C[C@]12C=CC(=O)CC1=CCC1C2[C@@H](O)C[C@@]2(C)C1CC[C@]2(O)C(=O)CO` (stereo not given in full) [euspeclibcmpd241] was -0.692.
As to `COc1ccc(C(=O)O)c(O)c1OC` [euspeclibcmpd1494], the “Srxn1-GFP intensity median modified Z-score” value was -0.416.
Consider `COc1ccc2c(c1)CCC1C2CC[C@@]2(C)C1CC[C@@H]2O` (stereo not given in full) [euspeclibcmpd2297], for which the “Srxn1-GFP intensity median modified Z-score” value was 4.5 (active).
As for `CC(=O)OCC(CCn1cnc2c[nH]c(=N)nc21)COC(C)=O` [euspeclibcmpd712], the “Srxn1-GFP intensity median modified Z-score” value is 0.533.
As for `C=C1CCC(c2cc(O)oc2O)C(=O)CCC2C1CC2(C)C` (stereo not given) [euspeclibcmpd1822], the “Srxn1-GFP intensity median modified Z-score” value was -0.357.
As to `C[C@]12C=CC(=O)CC1=CCC1C2C(=O)C[C@@]2(C)C1CC[C@]2(O)C(=O)CO` (stereo not given in full) [euspeclibcmpd243], the “Srxn1-GFP intensity median modified Z-score” value is -0.188.
Consider `C[C@@H]1CC2C3CC=C4CC(=O)C=C[C@]4(C)[C@@]3(Cl)[C@@H](O)C[C@]2(C)[C@@]1(OC(=O)c1ccco1)C(=O)CCl` (stereo partly drawn) [euspeclibcmpd756], for which the “Srxn1-GFP intensity median modified Z-score” value is 2.37 (active).
For `CC(=O)COc1ccc2c(C)cc(=O)oc2c1`, the “Srxn1-GFP intensity median modified Z-score” value was 1.43.
The value for `NC(=O)C1CC2CCCCC2N1c1cc(Cl)c(C(F)(F)F)cc1[N+](=O)[O-]` (stereo not given) was 0.587; that for `Clc1ccc(C(Cn2ccnc2)OCc2ccsc2Cl)c(Cl)c1` (stereo not given) [euspeclibcmpd1174] was 15.7 (active); that for `COc1ccc(-c2coc3cc(OCC4CC4)ccc3c2=O)cc1` was 1.64.
As for `CCN(CC)C(=O)C(C#N)=Cc1cc(O)c(O)c([N+](=O)[O-])c1` [euspeclibcmpd861], the “Srxn1-GFP intensity median modified Z-score” value was -0.942.
As for `COc1c(O)cc2oc3cc(O)c(CC=C(C)C)c(O)c3c(=O)c2c1C=CC(C)C` [euspeclibcmpd1547], the “Srxn1-GFP intensity median modified Z-score” value is 34.4 (active).
Turning to `COc1cc(C)c(C(=O)Oc2cc(C)c(C(=O)O)c(O)c2C)c(OC)c1C` [euspeclibcmpd1550], the “Srxn1-GFP intensity median modified Z-score” value is 1.38.
The value for `COc1ccc2c(c1)OC/C(=C\c1ccc(OC)c(O)c1)C2=O` [euspeclibcmpd1638] was 19.3 (active); that for `COc1ccc(-c2oc3c(CC=C(C)C)c(O[C@@H]4O[C@H](CO)[C@@H](O)[C@H](O)[C@H]4O)cc(O)c3c(=O)c2O[C@@H]2O[C@@H](C)[C@H](O)[C@@H](O)[C@H]2O)cc1` [euspeclibcmpd2338] was 0.366; that for `CCn1c2cc(=N)ccc-2c2ccc(N)cc2c1-c1ccccc1` [euspeclibcmpd1148] was 4.33 (active).
For the compound `CC[C@]12CCCN3CCc4c(n(c5ccccc45)[C@](O)(C(=O)OC)C1)[C@@H]32` [euspeclibcmpd1043], the “Srxn1-GFP intensity median modified Z-score” value was 1.43.
Consider `Nc1ccc(S(=O)(=O)N=c2cc[nH]n2-c2ccccc2)cc1` [euspeclibcmpd1061], for which the “Srxn1-GFP intensity median modified Z-score” value was 0.53.
As for `NC(=O)NC(CCC(=O)O)C(=O)O` (stereo not given) [euspeclibcmpd1209], the “Srxn1-GFP intensity median modified Z-score” value is 0.184.
`COc1cc(O)c2c(c1)C(=O)c1cc(C)cc(O)c1C2=O` [euspeclibcmpd1472]: the “Srxn1-GFP intensity median modified Z-score” value is 0.0189.
With `CC1(C)CC[C@]2(C(=O)O)CC[C@]3(C)C(=CCC4[C@@]5(C)CC[C@H](O)[C@@](C)(CO)C5CC[C@]43C)C2C1` (stereo not given in full) [euspeclibcmpd1554], the “Srxn1-GFP intensity median modified Z-score” value was -0.176.
As to `COc1cc(OC)c2c(=O)cc(-c3ccccc3)oc2c1` [euspeclibcmpd1677], the “Srxn1-GFP intensity median modified Z-score” value was 0.503.
On to `O=C1/C(=C/c2cccs2)CCC/C1=C\c1cccs1` [euspeclibcmpd465], for which the “Srxn1-GFP intensity median modified Z-score” value was 36.6 (active).
The value for `CCCC(C(=O)OCCN(CC)CC)(c1ccccc1)c1ccccc1` [euspeclibcmpd434] was -0.794; that for `CC1CN(C)CCN1C(=O)c1ccc(CCNS(C)(=O)=O)s1` (stereo not given) was 1.16.
As for `CCC1C(=O)OC[C@@H]1Cc1cncn1C` (stereo not given in full) [euspeclibcmpd2263], the “Srxn1-GFP intensity median modified Z-score” value was 0.439.
With `C1CNCCN1` [euspeclibcmpd2044], the “Srxn1-GFP intensity median modified Z-score” value is 5.44 (active).
The value for `CC(C)(ON=C(C(=O)NC1C(=O)N2C(C(=O)O)=C(C[n+]3ccccc3)CSC12)c1csc(=N)[nH]1)C(=O)O` (stereo not given) [euspeclibcmpd603] was -0.205.
The value for `NC(=O)NCCCC(N)C(=O)O` (stereo not given) [euspeclibcmpd1533] was -0.136; that for `CC(=O)CC(c1ccc([N+](=O)[O-])cc1)c1c(O)c2ccccc2oc1=O` (stereo not given) [euspeclibcmpd502] was -0.425; that for `O=C(Nc1ccc([N+](=O)[O-])cc1Cl)c1cc(Cl)ccc1O` [euspeclibcmpd562] was 2.35 (active).
In the case of `O=C(c1ccc(OCCN2CCCCC2)cc1)c1c(-c2ccc(O)cc2)sc2cc(O)ccc12` [euspeclibcmpd831], the “Srxn1-GFP intensity median modified Z-score” value is -0.702.
`O=[N+]([O-])c1ccc(O)c2ncccc12` [euspeclibcmpd1218]: the “Srxn1-GFP intensity median modified Z-score” value was -0.363.
The value for `COc1cc(C=CC(=O)O)cc(OC)c1O` [euspeclibcmpd1663] was -0.0893; that for `COC(=O)/C=C/C(=O)OC` [euspeclibcmpd923] was 6.34 (active); that for `CN(C)[C@@H]1C(O)=C(C(N)=O)C(=O)[C@@]2(O)C(O)c3c(c(O)c4c(Cl)ccc(O)c4c3O)C[C@@H]12` (stereo not given in full) [euspeclibcmpd85] was -0.132.
The value for `N=c1[nH]c(F)nc2c1ncn2[C@@H]1O[C@H](COP(=O)(O)O)[C@@H](O)[C@@H]1O` [euspeclibcmpd850] was 0.307; that for `CCc1nn(CCCN2CCN(c3cccc(Cl)c3)CC2)c(=O)n1CCOc1ccccc1` [euspeclibcmpd461] was 8.98 (active); that for `C[C@@H]1CC[C@@]2(OC1)O[C@H]1CC3C4CC[C@H]5C[C@@H](O)CC[C@]5(C)C4CC[C@]3(C)[C@H]1[C@@H]2C` (stereo not given in full) [euspeclibcmpd2432] was -0.319.
Consider `CN(C)C1C(=O)C(C(=O)NCN2CCCC2)C(=O)C2(O)C(=O)C3C(=O)c4c(O)cccc4C(C)(O)C3CC12` (stereo not given) [euspeclibcmpd1955], for which the “Srxn1-GFP intensity median modified Z-score” value is -0.368.
For `COc1cc(-c2coc3cc(OCc4ccccc4)c(OC)c(O)c3c2=O)cc(OCc2ccccc2)c1OC` [euspeclibcmpd1942], the “Srxn1-GFP intensity median modified Z-score” value was -0.32.
In the case of `C[N+](C)(C)CCCCCC[N+](C)(C)C` [euspeclibcmpd1134], the “Srxn1-GFP intensity median modified Z-score” value was -0.198.
Consider `C=C1CC[C@H](O)C/C1=C/C=C1\CCCC2(C)C1CCC2C(C)CCCC(C)C` (stereo partly drawn) [euspeclibcmpd353], for which the “Srxn1-GFP intensity median modified Z-score” value was 2.95 (active).
In the case of `CN(C)c1ccc(O)c2c1C[C@H]1C[C@H]3C(N(C)C)C(=O)C(C(N)=O)C(=O)[C@@]3(O)C(=O)C1C2=O` (stereo partly drawn) [euspeclibcmpd201], the “Srxn1-GFP intensity median modified Z-score” value is -0.262.
For the compound `COc1cc(C(=O)NCc2ccc(OCCN(C)C)cc2)cc(OC)c1OC` [euspeclibcmpd309], the “Srxn1-GFP intensity median modified Z-score” value was 0.482.
In the case of `Cc1ccc2[nH]c3c(c2c1)CC(Nc1ccc(CCC(=O)N2CCCC2)cc1)CC3` (stereo not given), the “Srxn1-GFP intensity median modified Z-score” value is 4.66 (active).
For `O=C(C=Cc1ccccc1)c1ccc(O)cc1O` [euspeclibcmpd1990], the “Srxn1-GFP intensity median modified Z-score” value was 2.48 (active).
With `C[C@]12CCC3c4ccc(O)cc4CCC3C1CCC2=O` (stereo not given in full) [euspeclibcmpd118], the “Srxn1-GFP intensity median modified Z-score” value was -0.384.
In the case of `NS(=O)(=O)N1CCN(C(=O)OCC(F)(F)F)CC1`, the “Srxn1-GFP intensity median modified Z-score” value was 0.381.
The value for `CCCNCCCCCC[N+](C)(C)C` [euspeclibcmpd616] was 1.43; that for `C[C@]12CCC3c4ccc(O)cc4CCC3C1CC[C@@H]2O` (stereo not given in full) [euspeclibcmpd115] was -0.23.
The value for `CCCCNC(=O)c1ccc(NC(C)=O)cc1` was 0.99.
As to `CCNC1CN(CCCOC)S(=O)(=O)c2sc(S(N)(=O)=O)cc21` (stereo not given) [euspeclibcmpd1945], the “Srxn1-GFP intensity median modified Z-score” value was -0.371.
As for `NCCc1c[nH]cn1` [euspeclibcmpd147], the “Srxn1-GFP intensity median modified Z-score” value was 0.0512.
As to `CCCCCCc1ccc(O)cc1O` [euspeclibcmpd2121], the “Srxn1-GFP intensity median modified Z-score” value is 3.73 (active).
The value for `O=C(OCc1ccccc1)c1ccccc1` [euspeclibcmpd510] was 0.252; that for `CO[C@@H]1[C@@H](O[C@@H]2O[C@H](C)[C@@H](O[C@H]3C[C@@](C)(O)[C@H](O)[C@H](C)O3)[C@H](N(C)C)[C@H]2O)[C@@H](CC=O)C[C@@H](C)[C@@H](O[C@H]2CC[C@H](N(C)C)[C@@H](C)O2)/C=C/C=C/C[C@H](C)OC(=O)C[C@H]1O` [euspeclibcmpd581] was 0.0936; that for `CC(C)CC1NC(=O)C(CCCN)NC(=O)C(C(C)C)NC(=O)C(Cc2ccc(O)cc2)NC(CCC(=O)O)C(=O)NC(CC(N)=O)C(=O)C(Cc2ccccc2)NC(=O)C(Cc2ccccc2)NC(=O)C2CCCN2C(=O)C(Cc2ccccc2)NC1=O` (stereo not drawn) [euspeclibcmpd1841] was 2.86 (active).
As to `CS(=O)(=O)c1ccc(N)cc1`, the “Srxn1-GFP intensity median modified Z-score” value was 0.342.
Consider `CCCCCCCCCc1ccc(OCCOCCOCCOCCOCCOCCOCCOCCOCCO)cc1` [euspeclibcmpd736], for which the “Srxn1-GFP intensity median modified Z-score” value is 18.5 (active).
As for `CC(C)c1c(C(=O)Nc2ccccc2)c(-c2ccccc2)c(-c2ccc(F)cc2)n1CC[C@@H](O)C[C@@H](O)CC(=O)O` [euspeclibcmpd2076], the “Srxn1-GFP intensity median modified Z-score” value was 0.0135.
Consider `NCCC(=O)NC(Cc1c[nH]cn1)C(=O)O` (stereo not given) [euspeclibcmpd1431], for which the “Srxn1-GFP intensity median modified Z-score” value was -0.178.
For `CN(C)CCOC(=O)COc1ccc(Cl)cc1` [euspeclibcmpd1131], the “Srxn1-GFP intensity median modified Z-score” value is -0.393.
On to `O=c1c(O)c(-c2ccc(O)c(O)c2)oc2c(O[C@@H]3O[C@H](CO)[C@H](O)[C@@H](O)[C@H]3O)c(O)cc(O)c12` [euspeclibcmpd1755], for which the “Srxn1-GFP intensity median modified Z-score” value was -0.613.
The value for `CSc1ccc2c(c1)C(N1CCN(C)CC1)Cc1ccccc1S2` (stereo not given) [euspeclibcmpd1144] was 28.4 (active).
